# From PubChem BioAssay
# FAS-TE inh: FAS thioesterase domain inhibitors, primary screen, biochemical, fluorescence intensity, uHTS | Fatty acid synthase (Homo sapiens), P49327 | inhibition, % at 15 µM | actives 0.67% (n = 360,000) | recombinant FAS-TE, OMFH fluorogenic substrate, fluorescence endpoint;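 active = compounds whose normalised, plate-corrected inhibition of enzyme fluorescence in the single-dose primary screen is 50% or more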;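 note: 0% = DMSO with enzyme and 100% = substrate without enzyme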
# NRP1-CendR mod: modulators of CendR peptide binding to NRP-1, primary screen, biochemical, fluorescence polarization, uHTS; inhibition, % at 25 µM; actives 0.85% (n = 360,000); AID 602438, 2012; FAM-RPARPAR peptide binding to NRP-1; Neuropilin-1 (Homo sapiens), O14786;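 active = inhibition or corrected inhibition above about 18%, plus a signal ratio from 0.5 to 1.5, limit read from the data, passing the limit was not always enough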
# CRFR2-BP antag: antagonists of CRF-BP/CRF-R2 complex, primary screen, cell-based, HEK293, calcium dye fluorescence, uHTS. CRF-induced calcium fluorescence. inhibition, % at 11.8 µM. actives 0.59% (n = 350,000). AID 588475, 2011;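 active = inhibition of the ligand-induced calcium signal above about 50% at the single tested concentration, limit read from the data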
# NadD inh: inhibitors of S. aureus NadD, primary screen, biochemical, colorimetric, uHTS; AID 602399, 2012; purified NadD enzyme, colorimetric absorbance read-out; Nicotinate-nucleotide adenylyltransferase NadD (Staphylococcus aureus N315); inhibition, % at 20 µM; actives 0.78% (n = 360,000); in the data active = inhibition above about 26%
# Myeloid diff 2: induction of myeloid progenitor differentiation, primary screen, cell-based, flow cytometry, MLPCN library. actives 1% (n = 360,000). calls only at 10 µM. ER-HoxA9 myeloid progenitors, lysozyme-GFP differentiation. AID 624256, 2012;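 active = normalized GFP-positive differentiation at or above the plate's own cutoff, the solvent-only control mean plus 3 SD; inconclusive = no clear call, values can overlap the other calls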;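 note: cells exposed to compound for four days before flow analysis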
# * hit, by the source's call; i = inactive; ? = inconclusive; . = not tested or not shown; + = active, no number. A selection: hits, their analogues and other compounds. The true share with any hit is near 3.6%.
SMILES,FAS-TE inh,NRP1-CendR mod,CRFR2-BP antag,NadD inh,Myeloid diff 2
CC1CCC2(CC1)NC(=O)N(Cc1cc(=O)n3ccsc3n1)C2=O (stereo not drawn),.,.,-1,.,.
CC(C)(C)NC(=O)CN(C(=O)CCC(=O)Nc1nccs1)c1ccccc1F,-3,-1,-22,-3,i
COc1ccccc1CCC(=O)Oc1ccc(C#N)cc1OC,10,-3,2,-8,i
CC(=O)Nc1ccc(-c2ccnc3c2CC(C(=O)NCc2cccc(Cl)c2)O3)cc1 (stereo not drawn),4,-12,.,-2,?
O=S(=O)(c1ccc2oc(=S)[nH]c2c1)N1CCCCC1,-1,-7,2,1,+
COC(=O)[C@]12CCCCC=C1N(Cc1cccc3ccccc13)C(=O)[C@H](CC(=O)NCc1cccs1)C2,17,5,.,10,i
CC(C)NC(=S)N(CCc1ccncc1)C(C)C,-8,-8,112*,1,i
CN=C(Nc1ccccc1)SC1CC(=O)N(c2ccc(C(=O)OC)cc2)C1=O (stereo not drawn),15,16,-16,-2,i
Cc1ncc([N+](=O)[O-])n1CC(=O)N/N=C/c1ccc(F)cc1,-5,2,-16,-1,+
CCOc1ccc(CCNC(=O)c2ccc(F)c(S(=O)(=O)N3CCOCC3)c2)cc1OCC,-5,23*,-2,0,i
CCC(c1nnnn1-c1ccc2c(c1)OCCO2)N1CCN(C(=O)C2CCCO2)CC1 (stereo not drawn),-7,-13,.,5,i
C=CCn1c(SCC(=O)Nc2c(C)cccc2C)nnc1-c1ccncc1,-13,-7,52*,0,i
N#Cc1ccccc1OCC(=O)OCC(=O)N1CCCC1,-2,19*,-4,-2,i
COc1cc(C)ccc1OCCOCCOc1ccc([N+](=O)[O-])cc1,21,-8,32,-10,i
CCOC(=O)c1cc(CC)sc1NC(=O)Cc1ccsc1,18,22*,14,11,i
CCOC(=O)c1sc(=NC(=O)c2ccc(Cl)s2)n(C)c1C,6,6,114*,-3,i
O=S(=O)(Nc1nc(-c2ccco2)c(-c2ccco2)s1)c1ccc(F)cc1F,5,-30,-12,6,i
CC(C)(C)c1cc(C(=O)O)nn1-c1ccccc1,-1,7,68*,3,i
CC(=O)c1ccc(S(=O)(=O)NC2CC(=O)N(c3ccc(Cl)cc3)C2)cc1 (stereo not drawn),5,-3,4,-1,i
CSc1ccc(NC(=O)C2(C)CCN2C(=O)c2ccccc2CCc2ccccc2)cc1 (stereo not drawn),22,42*,.,-1,i
Cc1ccc(SCC(=O)OCC(=O)NCCc2ccc(S(N)(=O)=O)cc2)c(C)c1,-10,2,19,-6,i
CC(C)(C)n1cnc2cc(NC(=O)c3ccccc3)ccc21,-2,23*,-6,-4,i
CC(C)(C)NC(=O)C(c1cc2ccccc2o1)n1c(=O)c(-c2ccccc2)nc2ccccc21 (stereo not drawn),.,4,.,.,i
O=C(c1cc(F)ccc1F)N1CCC(N2CCC(C(=O)N3CCCC3)CC2)CC1,-6,-16,-11,3,+
CCCCOc1cccc(-c2cc(C(=O)NNC(=S)NCC)c3ccccc3n2)c1,74*,-3,-18,6,i
SMILES,FAS-TE inh,NRP1-CendR mod,CRFR2-BP antag,NadD inh,Myeloid diff 2
CCOC(=O)c1cc([N+](=O)[O-])sc1NC(=O)c1ccc(S(=O)(=O)N2CC3(C)CC2CC(C)(C)C3)cc1 (stereo not drawn),15,-10,-129,1,+
CC[C@@H]1C(c2cccc(Cl)c2)=NN(c2ccc(Br)cc2)[C@H]1C(=O)N1CCOC1=O,42,-8,2,7,i
O=C(COc1ccccc1[N+](=O)[O-])N1CCCc2ccccc21,2,7,-1,-3,i
CCn1c(=S)sc2c(=O)n(CC(=O)NCCCc3ccccc3)c(C)nc21,17,26*,9,2,i
CCOc1ccccc1NC(=O)CSc1nc2nc(-c3cccs3)cc(C(F)(F)F)c2c(=O)[nH]1,14,-21,23,13,i
Cc1ccccc1Cn1c(=O)sc2ccccc2c1=O,17,3,56*,-3,i
CC(C)(C)NC(=O)C1(C)CCC(=O)N1CC(F)(F)F (stereo not drawn),-11,6,.,-5,i
O=C1c2ccccc2C(=O)c2cc(N3CCCCC3)ccc21,15,-36,-68,-3,+
COc1ccccc1N1CCN(CC(=O)Nc2ccccc2C(=O)NC(C)c2ccccc2)CC1 (stereo not drawn),14,20,0,-1,i
O=C(Nc1nc2c(s1)CN(Cc1ccccc1)CC2)C1CCCC1,-12,-42,-12,10,i
COc1cc(NC(=O)C2CCN(S(=O)(=O)c3ccc4[nH]c(=O)oc4c3)CC2)cc(OC)c1,-2,2,6,4,i
CCc1cc(C(=O)Nc2ccc(OC)nc2)sc1C,-9,24*,.,-7,.
O=C(O)C(Cc1ccccc1)Nc1ccc([N+](=O)[O-])cc1[N+](=O)[O-] (stereo not drawn),-82,4,53*,-2,.
Fc1ccc(C2Nc3cccc4cccc(c34)N2)cc1,15,21,-3,22,i
CC(C)C[C@@H](COc1ccccc1)N1CCN(CCc2ccccc2)CCC1=O,22,36*,-5,-2,i
CC(C)c1ccc(OCc2cccc(C(=O)N/N=C/c3cccnc3)c2)cc1,12,5,-15,-7,+
Cc1cc(OC(=O)c2ccccc2C)c([N+](=O)[O-])c(=O)[nH]1,-5,34*,0,8,i
COc1ccc(CNC(=O)C2Cc3c(-c4ccc5c(c4)OCO5)ccnc3O2)cc1OC (stereo not drawn),-4,8,.,6,i
CC1(C(=O)NS(=O)(=O)c2ccc(Cl)cc2)CCN1C(=O)Cc1ccccc1Cl (stereo not drawn),-3,-6,.,2,i
O=S(=O)(CCNCc1ccccc1)NC1CCCCC1,-3,11,4,-4,i
Cc1c(C(c2ccc(N(C)C)cc2)c2c(C)n(C)n(-c3ccccc3)c2=O)c(=O)n(-c2ccccc2)n1C,-1,1,54*,7,i
CNc1ccc(C(=O)N2CCN(S(=O)(=O)c3ccc4c(c3)OCCCO4)CC2)cc1[N+](=O)[O-],19,6,15,3,+
COc1cc(NCCCC(C)N)c2ncccc2c1 (stereo not drawn),23,44*,4,4,i
O=C(C1=NN(c2ccccc2)C2C(=O)N(c3cccc(Cl)c3)C(=O)C12)c1ccccc1 (stereo not drawn),64*,135,-137,12,i
O=C(c1ccc(-c2ccccc2)cc1)N1CCN(c2ccc3c(c2)C2CC3CCN2C(=O)OCc2ccccc2)CC1 (stereo not drawn),21,32*,.,19,i
